The record followed here is PubChem BioAssay (NCI).

The experiment in a line: NCI Yeast Anticancer Drug Screen. Data for the sgs1 strain (AID 173).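 Further: 0% = growth of vehicle-only control cultures.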 Conditions: S. cerevisiae sgs1 mutant, stronger effect = higher value. As to the method: Growth inhibition of yeast strains with defined genetic alterations is measured as a screen for potential anti-cancer activity. Selected strains with alterations in DNA damage repair or cell cycle control were exposed to compounds and growth inhibition was measured relative to vehicle treated controls. The strain used in this assay is sgs1

The structures appear in SMILES notation. About 79,000 compounds went through this panel and 15% of them were active in at least one assay; those are over-represented in the sample as a whole. A number with no mark means an inactive call. The source made the active and inactive calls. No stated cut-off is given here; in the data, active means growth inhibition above about 70%; inactive means the rest.

For the molecule `O=C(Nc1ccc(Cl)cc1)Nc1nnc2nc(C(C(=O)c3cccc([N+](=O)[O-])c3Cl)c3nc4nnc(NC(=O)Nc5ccc(Cl)cc5)n4[nH]c3=O)c(=O)[nH]n12`, the growth inhibition is -1% (at 1.2 µM); 0% (at 3.7 µM); -2% (at 11.0 µM); 1% (at 33.0 µM); 60% (at 100.0 µM).
Turning to `C=C1C(=O)OC2CC1C(OC(C)=O)C/C(C)=C/CC/C(C)=C\CCC2(C)O` (stereo not given), the growth inhibition by setting is: (at 1.2 µM) 13%; (at 3.7 µM) 27%; (at 11.0 µM) 40%; (at 33.0 µM) 55%; (at 100.0 µM) 90% (active).
The corresponding values for `OC(/C=C/c1ccccc1)(Cc1cc(-c2ccccc2)n[nH]1)c1ccccc1` (stereo not given) are -9%, 6%, 4%, 9% and 1%.
Taken in the same sequence, the figures for `CCN(CC)CCOc1cc(C)c2cc(Cc3ccccc3)ccc2n1` were 0%, 3%, 12%, 35% and 96% (active).
As to `CN1C(=O)c2ccc3ccccc3c2C1=O`, the growth inhibition was 0% (at 1.2 µM); 1% (at 3.7 µM); 14% (at 11.0 µM); 25% (at 33.0 µM); 42% (at 100.0 µM).
The corresponding values for `CCCCNC1CCC2(SCCS2)c2[nH]c3ccccc3c21` (stereo not given) are 0%, -2%, -1%, -3% and 3%.
Taken in the same sequence, the figures for `O=C(CSC(=S)N1CCCCC1)Nc1nc2c(s1)CCCC2` were 22%, 20%, 15%, 52% and 92% (active).
With `O=C(/C=C/c1cc(Cl)cc(Cl)c1O)c1cccc(O)c1`, the growth inhibition is 22% (at 1.2 µM); 23% (at 3.7 µM); 78% (active) (at 11.0 µM); 98% (active) (at 33.0 µM); 98% (active) (at 100.0 µM).
